Assay [1] concerns transactivating tegument protein VP16 (Human herpesvirus 1). As to the kind of experiment: compounds suppressing VP16-driven luciferase signal – cell-based, luminescence, single concentration, counter-screen for SRC2 inhibitor project (AID 652007; in the data active means inhibition above about 36%). The conditions noted are these: cell-based VP16 transactivation luciferase reporter, at 8.9 µM, active compounds read high. Background: Counterscreens check selectivity or assay interference.

Assay [2] concerns the target Nuclear receptor coactivator 2 (Homo sapiens) (UniProt Q15596). As to the kind of experiment: inhibition of GAL4-SRC2 driven luciferase expression – cell-based, luminescence, HEK293, triplicate, confirmation (AID 652008).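 Further: 0% = DMSO-treated cells and 100% = Gossypol at 36 µM.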 The settings on record: HEK293 GAL4-SRC2 luciferase reporter, at 8.9 µM, active compounds read high. Background: A reporter such as luciferase makes a cellular process visible.

Structures are written as SMILES. Unmarked numbers belong to inactive results. Active and inactive are the calls of the source.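 How the source made its calls, unless noted: active means mean inhibition above 46.5%, the solvent-only control mean plus 3 SD; inactive means the rest.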

Sequence of Nuclear receptor coactivator 2 (Homo sapiens) (Q15596 whole entry, looked up, the tested form may be a part): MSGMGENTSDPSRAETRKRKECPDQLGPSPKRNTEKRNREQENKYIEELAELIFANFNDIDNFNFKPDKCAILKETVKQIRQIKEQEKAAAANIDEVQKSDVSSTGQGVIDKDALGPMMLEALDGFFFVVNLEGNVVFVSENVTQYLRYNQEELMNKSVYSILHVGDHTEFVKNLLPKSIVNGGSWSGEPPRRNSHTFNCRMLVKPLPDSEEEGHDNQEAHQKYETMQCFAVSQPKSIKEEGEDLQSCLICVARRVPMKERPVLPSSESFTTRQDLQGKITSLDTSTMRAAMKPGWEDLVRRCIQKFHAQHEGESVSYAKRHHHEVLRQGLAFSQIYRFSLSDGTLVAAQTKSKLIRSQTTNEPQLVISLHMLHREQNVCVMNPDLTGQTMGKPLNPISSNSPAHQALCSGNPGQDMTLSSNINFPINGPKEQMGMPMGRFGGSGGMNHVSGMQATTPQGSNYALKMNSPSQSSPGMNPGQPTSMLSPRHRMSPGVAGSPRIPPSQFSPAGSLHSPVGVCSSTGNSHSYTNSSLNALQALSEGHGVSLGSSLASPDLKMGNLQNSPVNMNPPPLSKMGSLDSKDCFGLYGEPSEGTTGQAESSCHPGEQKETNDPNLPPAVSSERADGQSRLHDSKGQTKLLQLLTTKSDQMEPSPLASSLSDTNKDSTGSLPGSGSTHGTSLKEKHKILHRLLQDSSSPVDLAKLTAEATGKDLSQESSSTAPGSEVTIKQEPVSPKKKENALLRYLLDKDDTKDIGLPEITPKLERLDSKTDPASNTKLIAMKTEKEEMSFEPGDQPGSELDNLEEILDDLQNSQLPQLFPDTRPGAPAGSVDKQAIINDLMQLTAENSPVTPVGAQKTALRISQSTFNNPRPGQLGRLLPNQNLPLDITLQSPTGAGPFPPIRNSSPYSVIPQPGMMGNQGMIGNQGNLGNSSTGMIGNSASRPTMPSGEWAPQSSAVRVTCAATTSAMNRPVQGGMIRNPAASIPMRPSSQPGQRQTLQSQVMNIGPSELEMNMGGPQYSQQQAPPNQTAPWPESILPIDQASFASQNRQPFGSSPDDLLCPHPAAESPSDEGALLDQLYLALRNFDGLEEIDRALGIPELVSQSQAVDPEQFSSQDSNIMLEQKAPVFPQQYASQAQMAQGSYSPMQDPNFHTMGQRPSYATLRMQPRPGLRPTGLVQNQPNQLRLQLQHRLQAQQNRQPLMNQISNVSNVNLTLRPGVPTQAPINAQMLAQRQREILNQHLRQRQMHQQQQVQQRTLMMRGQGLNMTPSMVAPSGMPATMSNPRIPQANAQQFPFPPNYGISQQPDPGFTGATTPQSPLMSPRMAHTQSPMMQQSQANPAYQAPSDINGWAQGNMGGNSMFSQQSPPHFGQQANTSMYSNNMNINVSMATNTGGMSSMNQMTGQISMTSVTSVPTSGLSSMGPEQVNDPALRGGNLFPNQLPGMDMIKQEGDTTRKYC

On to `C=CS(=O)(=O)N(Cc1ccc(C)cc1)[C@@H](CO)C(=O)OC`, for which the values for the inhibition in assay [1] and in assay [2] were 17.1% and 63.8% (active), respectively.

With `CCOc1ccc(/C=C/c2c([N+](=O)[O-])c(=O)n(C)c(=O)n2C)cc1`, the inhibition – broadly, the relative decrease from the control value, in per cent – in assay [1] was 7.01%; in assay [2], 2.26%.

`CCOC(=O)C1=CCN(S(=O)(=O)c2cccc(Cl)c2)C1c1ccc(Cl)c(Cl)c1` (configuration not stated): the figures for the inhibition in assay [1] and in assay [2] were -7.88% and 7.77%, respectively.

As for `COc1ccc(CNC(=O)C2CCCN(Cc3nc(-c4cccc(C)c4)oc3C)C2)cc1` (configuration not stated), the inhibition was -10.5% in assay [1] and 0.33% in assay [2].

On to `CCS(=O)(=O)c1cc([N+](=O)[O-])c(Sc2ccccc2NC(C)=O)s1`, for which the inhibition in assay [1] is -21%; in assay [2], -26.1%.

For the compound `COc1cc(NC(=O)CSCC(=O)Nc2cccc(C(F)(F)F)c2)c(Cl)cc1Cl`, the inhibition in assay [1] was 5.02%; in assay [2], 5.14%.

With `CSc1nnc(NC(=O)c2nc(S(=O)(=O)Cc3cccc(C)c3)ncc2Cl)s1`, the values for the inhibition in assay [1] and in assay [2] were 41.9% (active) and 73.1% (active), respectively.

As for `CCC(C(=O)NCc1ccc(F)cc1)n1nc(C)n2c(cc3occc32)c1=O` (configuration not stated), the inhibition in assay [1] is -13.4%; in assay [2] it was -6.88%.

For `CCOc1ccc(-c2nc(CSCC(=O)NCc3ccco3)c(C)o2)cc1`, the inhibition was -11.2% in assay [1] and 37% in assay [2].

Consider `Cc1ccc(-c2c(C(=O)N/N=C/C3CCCCC3)nnn2-c2nonc2N)cc1`, for which the inhibition in assay [1] is -21.5%; in assay [2], -23%.

With `CCOc1cc(/C=C2/NC(=O)N(Cc3ccccc3F)C2=O)ccc1O`, the inhibition in assay [1] was 4.78%; in assay [2] it was 30.1%.

Take `Cc1cc(C(=O)CN2C(=O)c3ccccc3S2(=O)=O)c(C)n1-c1ccccc1`: the results for the inhibition in assay [1] and in assay [2] were -10.4% and 55.4% (active), respectively.

`O=C(NN1CCOCC1)c1ccco1`: the inhibition in assay [1] is -7.57%; in assay [2], -31.5%.

Regarding `O=C(Nc1ccc2nc3n(c(=O)c2c1)CCCCC3)c1c(F)ccc([N+](=O)[O-])c1F`, the inhibition in assay [1] was 83% (active); in assay [2] it was 75.5% (active).

Regarding `COc1ccc(-c2nnc(SCc3cccc(F)c3)n2-c2ccccc2)cc1`, the values for the inhibition in assay [1] and in assay [2] were -12.4% and -7.06%, respectively.

On to `Clc1cccc(-c2nc(-c3ccccn3)no2)c1`, for which the values for the inhibition in assay [1] and in assay [2] were -11% and 7.62%, respectively.

(Values after PubChem BioAssay.)
